# Six1-Eya2 inh – Six1/Eya2 interaction inhibition; Q15475+O00167; AlphaScreen GST-Six1/His-Eya2 binding, biochemical; active compounds read low; activity change, % (concentration not given with the values); 360,000 compounds, 0.56% hits; AID 651725; in the data active = activity change below about -65%; inconclusive = mostly about -30% to -63%
#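 Compounds are tested against tagged Six1 and Eya2 proteins bridged by glutathione donor and nickel acceptor beads; after a one-hour incubation at 37 °C without light, AlphaScreen emission is recorded.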
# CtBP-E1A blk – inhibitors of CtBP/E1A interaction. AlphaScreen GST-E1A/His-CtBP binding, 1536-well; active compounds read low. activity change, % (concentration not given with the values). 340,000 compounds, 0.49% hits. AID 651724; in the data active = activity change below about -65%; inconclusive = mostly about -30% to -63%
#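 GST-E1A and His-tagged CtBP (125 nM each as 5X stock) were preincubated with pin-transferred compound for 2 h at 37 °C in the dark, then glutathione donor and nickel acceptor beads were added for 1 h before AlphaScreen reading.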
# JMJD2A Tudor inh – blocks the human JMJD2A Tudor domain; AID 504339; Potency, µM (highest dose often 114 µM), most hits filed as inhibitors; AlphaScreen JMJD2A-Tudor / H3K4me3 peptide binding; O75164; 390,000 compounds, 4.4% hits; note: nearly all actives have a fitted effect of over 50% in size
# HP1b chromo inh – blocks HP1-beta chromodomain binding to methylated histone tails | AlphaScreen HP1-beta / biotin-H3K9me3 peptide binding | 390,000 compounds, 0.56% hits | Potency, µM (top dose mostly 114 µM), usual class: inhibitors | P83916; note: nearly all actives have a fitted effect of over 70% in size
#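 HP1-beta protein (50 nM final) preincubated 30 min at room temperature with biotinylated H3(1-18)K9me3 peptide (50 nM) in PBS pH 7.4, 0.01% Tween-20, then compound added for 30 min. AlphaScreen streptavidin donor/nickel chelate acceptor beads (10 ug/mL final), 30 min dark, luminescence read.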
# BAZ2B inh – inhibitors of human BAZ2B bromodomain | AlphaScreen BAZ2B-H3K14Ac peptide displacement | Potency, µM (top dose mostly 114 µM), most hits filed as inhibitors | 360,000 compounds, 4.4% hits; note: nearly all actives have a fitted effect of over 60% in size
#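 AlphaScreen displacement of biotin-H3(5-23)K14Ac peptide (50 nM final) from BAZ2B (50 nM final) in PBS pH 7.4, 0.01% Tween-20; complex preformed 30 min RT, then compounds (top 110 uM) 30 min RT, beads 20 min dark.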
# G9a inh – inhibitors of human histone lysine methyltransferase G9a; AID 504332; Potency, µM (series often up to 102 µM), hits mostly inhibitors; 350,000 compounds, 8.8% hits; G9a H3K9 monomethylation, AlphaScreen, 2 h; Q96KQ7; note: nearly all actives have a fitted effect of over 75% in size
#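 AlphaScreen detection with an anti-monomethyl H3K9 antibody quantified product after a 2 h room-temperature reaction containing 500 nM biotinylated H3K9 peptide, 20 µM SAM and 20 nM enzyme, which had been preincubated 15 min with compound.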
# A number is an active result; i = inactive; ? = inconclusive; nt = no result given; ! = repeats disagree; [ ] = dose if it differs, or a comment. The list is not random: actives were taken first. Their share in the collection is about 10%. Unless noted, calls come from the whole dose curve; as a rule, active = well fitted inhibition curve with a large enough effect; inconclusive = small, poorly fitted or top-dose-only effect; inactive = no such curve, though single readings can be large or run the other way.
SMILES,Six1-Eya2 inh,CtBP-E1A blk,JMJD2A Tudor inh,HP1b chromo inh,BAZ2B inh,G9a inh
COc1ccc(C(=O)N2CCC3(CCCN(Cc4ccc(C#N)cc4)C3)CC2)cc1,nt,nt,nt,nt,nt,i[12.7 µM]
O=C(CN1CCN(c2ccccc2O)CC1)Nc1cc([N+](=O)[O-])ccc1Cl,i,nt,i,i,i,45µM
COc1ccc(Nc2cc(C)nc(NCc3ccccc3)n2)cc1,i,i,?,i,i,50µM
CCOc1ccc(CCNC(=O)c2nc(-c3cccc(F)c3)n3c2CCCCC3)cc1OCC,nt,nt,50µM,?,18µM,28µM
O=C(CN1CC(=O)Oc2ccccc21)OCC(=O)c1cccc(Br)c1,-82.5,?,39.8µM,i,8.91µM,44.7µM
CC(C)(C)c1ccc(S(=O)(=O)NC(=O)C2(C)CCN2C(=O)C2(c3ccc(Cl)cc3)CC2)cc1 (stereo not given),i,i,nt,nt,nt,nt
CCOC(=O)c1c(C)oc2c1c(CN1CCN(CCO)CC1)c(O)c1ccccc12,i,i,?,?,nt,1.41µM
Cc1ccc(N(C)S(=O)(=O)c2ccc(-c3cnc(C4CC4)o3)cc2)cc1,i,nt,i,i,i,i
CC(=Nc1ccccc1)C1=C(O)CSC1=O,i,i,i,i,?,50.1µM
Fc1cccc(CSc2ccc3nnc(-c4cccnc4)n3n2)c1,-67.1,?,i,i,i,i
COc1cccc(N2CCN(C(=O)C3CCN(S(=O)(=O)c4ccc5c(c4)CC(C)N5C(C)=O)CC3)CC2)c1 (stereo not given),i,nt,i,i,i,nt
COc1ccc(NC(=O)c2c(NCc3ccc(C)o3)sc3c2CCC(C)C3)cc1 (stereo not given),nt,nt,44.7µM,i,i,8.91µM
COc1ccc(Cl)cc1Nc1nc(-c2sc(NC(=O)c3ccccc3)nc2C)cs1,nt,nt,nt,nt,56µM,35µM
Cc1cc(OCC(=O)Nc2cc(-c3nn4c(C)nnc4s3)ccc2C)ccc1Cl,i,i,56µM,i,i,i
CC(=O)N(C)C,nt,nt,nt,nt,nt,i
COc1ccc(/C(=N/Nc2ncnc3ccccc23)C(=O)O)cc1,-77,-69,?,i,i,?
O=C(/C=C/c1ccc([N+](=O)[O-])cc1)OCC(=O)N1CCCCCC1,i,-72,i,i,nt,nt
O=S(=O)(Nc1c(O)ccc2ccccc12)c1ccccc1,i,nt,?,?,nt,nt
COc1ccc(NS(=O)(=O)c2cccc(C(=O)NNC(=O)c3ccccc3OC)c2)cc1,i,i,i,i,i,i
CCOC(=O)C1=NOC2(C1)C(=O)Nc1ccc(OC)cc12 (stereo not given),i,i,nt,nt,nt,nt
COc1ccc(NC(=O)c2cc(C)nc3c2c(C)nn3-c2ccc(C)cc2)cc1OC,nt,nt,i,i,i,i
CC1Cc2ccccc2N1S(=O)(=O)c1cccc(C(=O)OCC(=O)NCc2ccco2)c1 (stereo not given),i,i,i,i,i,?
Cc1ccc(Nc2c(-c3c[nH]c4ccccc34)nc3ccccn23)cc1,nt,nt,22µM,?,18µM,28µM
O=C1CC(C(=O)N2CCN(c3ccccc3O)CC2)CN1Cc1ccccc1 (stereo not given),i,i,i,i,i,?
COc1ccc(CCNC(=O)c2ccc3c(c2)nc2n3CCOC2)cc1OC,nt,nt,i,i,i,i
SMILES,Six1-Eya2 inh,CtBP-E1A blk,JMJD2A Tudor inh,HP1b chromo inh,BAZ2B inh,G9a inh
Cc1[nH]c2ccccc2c1-c1csc(NC(=O)CN2CCOCC2)n1,i,i,?,i,79µM,35µM
O=C(N/N=C/c1ccc(O)c(O)c1)c1cc(-c2ccccc2)nc2ccccc12,i,i,?,i,?,45µM
CCOC(=O)C1=C(c2ccccc2)N=c2s/c(=C\c3ccco3)c(=O)n2C1c1cccs1 (stereo not given),i,i,25.1µM,i,11.2µM,?
O=C1C=C(N2CCN(c3ccccn3)CC2)C(=O)c2c(O)ccc(O)c21,i,i,31.6µM,?,nt,nt
Cc1cc(SCC(=O)N/N=C/c2ccc(O)c(O)c2O)c(C)cc1Br,?,?,50µM,?,i,?
O=C(NC(=S)Nc1ccc2c(c1)OCCO2)c1ccco1,i,i,?,i,?,70.8µM
Cc1c(C(=O)NCC2COc3ccccc3O2)oc2ccc(S(=O)(=O)N3CCOCC3)cc12 (stereo not given),i,i,i,i,i,50µM
CCc1cc(=O)oc2c3c(cc(OCC(=O)NCCCOC)c12)OC(C)(C)CC3,i,i,i,i,i,i
CCCn1c(NCc2cccs2)nc2ccccc21,i,i,i,i,nt,i
OC1CCN(Cc2cccc3ccccc23)CC1,i,nt,79.4µM,?,50.1µM,?
COc1cc(C2C(C(=O)Nc3ccc(C)cc3C)=C(C)Nc3nc4ccccc4n32)cc(OC)c1OC (stereo not given),nt,nt,i,i,i,?
CC(OC(=O)Cn1[nH]c(=O)c2ccccc2c1=O)C(=O)Nc1ccccc1[N+](=O)[O-] (stereo not given),i,i,i,i,i,i[2.33 µM]
CN1CCN(C(=O)c2cnn(-c3cccc(Cl)c3)c2C2CCN(C(=O)OC(C)(C)C)CC2)CC1,nt,nt,i,i,i,i
C[C@H]1CC[C@H]2C(=O)N3[C@H](c4cccc(N5CCCC5=O)c4)[C@@H](C)CC[C@H]3C(=O)N2[C@@H]1c1cccc(N2CCCC2=O)c1,nt,nt,nt,nt,i,50µM
COC(=O)c1ccccc1CSc1nsc(C)c1C#N,i,i,i,i,i,16µM
O=c1cc(CO)oc(CN2CCN(Cc3ccccc3)CC2)c1O,i,i,?,i,?,50µM
Cc1[nH]c2ccc(C(=O)O)cc2c1C,i,i,i,i,?,i
COCc1nnc(NC(=O)CCCOc2ccccc2OC)s1,i,i,50µM,i,i,?
Cc1cccc(NC(=O)c2ccccc2NC(=O)c2ccco2)c1,i,i,i,i,?,39.8µM
Cc1ccc(C)n1-c1cccc(C(=O)O)c1,nt,nt,nt,nt,7.1µM,4.5µM
CC(C(=O)Nc1ccc([N+](=O)[O-])cc1Cl)N1CCN(S(=O)(=O)c2cccs2)CC1 (stereo not given),i,i,?,i,i,i[12.7 µM]
CCc1ccc(NC(=O)c2cc(CN3CCOCC3)on2)cc1,nt,nt,i,i,i,i
Cn1nc(-c2ccccc2)c(CO)c1Oc1ccc(F)cc1,i,i,20µM,i,i,i
CCn1c2ccccc2c2cc(NC(=O)CC(C)=O)ccc21,i,i,i,i,i,i
CCCCC(=O)NC(=S)Nc1cc(C(=O)O)ccc1OC,i,i,i,i,i,i
CCOC(=O)c1cc(S(=O)(=O)N2CCN(c3cccc(OC)c3)CC2)[nH]n1,nt,nt,i,i,?,?
